Most compounds without a hit are left out; they make up all but 7.4% or so of the library.
SMN2 splice up: increases expression of the SMN2 splice variant. HEK293 SMN2-luciferase splicing reporter, luminescence, 30-36 h. AID 1458. 2.8% of 210,000 active. Potency, µM (doses to about 46.1 µM), most hits filed as activators; also: nearly all actives have a fitted effect of over 55% in size
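HEK293 cells carry an SMN2 […]–luciferase reporter in which exon 7 inclusion puts luciferase in frame. Cells were plated 10-12 h before compound addition, then incubated 30-36 h at 37C. ONE-Glo luminescence was read; sodium butyrate at 4.5 mM final served as control.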
FLuc counter: firefly luciferase modulation, counter-screen for miR-21 project | 6.9% of 360,000 active | purified FLuc, Km substrates, luminescence inhibition | Potency, µM (series often up to 57.5 µM), hits mostly inhibitors | AID 588342 | P08659; also: nearly all actives have a fitted effect of over 55% in size
Target sequence (P08659 whole entry, looked up): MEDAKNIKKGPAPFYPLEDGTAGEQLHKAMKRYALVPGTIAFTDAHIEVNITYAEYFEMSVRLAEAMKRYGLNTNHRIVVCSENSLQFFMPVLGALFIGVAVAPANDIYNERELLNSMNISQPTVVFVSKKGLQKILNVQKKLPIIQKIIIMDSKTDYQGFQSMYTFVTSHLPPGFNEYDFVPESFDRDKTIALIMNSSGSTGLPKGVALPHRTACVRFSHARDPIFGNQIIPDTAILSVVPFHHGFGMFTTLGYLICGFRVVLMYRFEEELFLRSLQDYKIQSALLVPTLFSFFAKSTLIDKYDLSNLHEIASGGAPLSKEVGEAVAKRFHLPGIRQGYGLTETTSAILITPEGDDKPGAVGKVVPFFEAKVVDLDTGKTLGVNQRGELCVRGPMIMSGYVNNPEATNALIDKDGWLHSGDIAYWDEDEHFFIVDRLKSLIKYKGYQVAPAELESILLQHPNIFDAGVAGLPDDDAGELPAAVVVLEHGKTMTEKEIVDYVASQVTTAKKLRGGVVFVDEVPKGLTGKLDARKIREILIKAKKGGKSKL
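Biochemical qHTS of compounds, final roughly 60 µM downward over six points, against 10 nM purified firefly luciferase using Km concentrations of substrates (10 uM D-luciferin, 10 uM ATP) in Tris acetate pH 7.5 buffer; luminescence output.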
Rab9 promoter act: activators of Rab9 promoter. Huh7 Rab9 promoter-luciferase reporter, luminescence, 24 h. Potency, µM (top dose mostly 9.22 µM), usual class: activators. 2.8% of 320,000 active. AID 485297; also: nearly all actives have a fitted effect of over 60% in size
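Stable Rab9-luc Huh7, 1500 cells/well, 2 h settle; cmpd in DMSO, 24 h, 37 °C/5% CO2; luciferase reagent 10 min RT; luminescence.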
ELG1 genotoxic: inducers of genotoxicity in HEK293T ELG1-luciferase cells; HEK293T ELG1-luciferase reporter, luminescence, 16 h; Potency, µM (top dose mostly 46 µM), usual class: activators; 1.3% of 330,000 active; also: nearly all actives have a fitted effect of over 60% in size
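DMSO vehicle served as control against compound-treated ELG1-luciferase HEK293T cells; exposure lasted 16 hr at 37 °C and 5% CO2, followed by ONE-Glo luminescence detection after 30 min.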
NPC1 prom act: activates the NPC1 promoter. Huh7 NPC1 promoter luciferase reporter, 24 h. Potency, µM (highest dose often 9.22 µM), actives largely listed as activators. 2.4% of 320,000 active. AID 485313; also: nearly all actives have a fitted effect of over 60% in size
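In 1536-well qHTS, Huh7 cells harboring an NPC1 promoter–luciferase construct received compound for 24 h; activation was quantified by luminescence following luciferase reagent addition.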
Of the large screens only hits and unclear results are named; the others gave an inactive call. Calls follow the shape of the dose curve; as a rule, active = well fitted curve in the direction sought with a large enough effect; inconclusive = small, poorly fitted or top-dose-only effect, or another doubt; inactive = no such curve, though single readings can be large; an effect the other way counts as inactive or inconclusive.

Cc1ccc(NC(=S)N2CCSC2c2cccs2)cc1 (centres undefined)	FLuc counter 15.1µM
CCN(CC)C(=O)c1c(NC(=O)c2ccccc2F)sc2c1CCC(C(C)(C)C)C2 (centres undefined)	none (no result: Rab9 promoter act, ELG1 genotoxic, NPC1 prom act)
O=C1CNC(=O)/C(=C\c2ccccc2)N1	none (no result: SMN2 splice up)
NS(=O)(=O)c1ccc(CCNC(=O)c2cc([N+](=O)[O-])ccc2N2CCCCC2)cc1	none (no result: SMN2 splice up)
CSc1ncccc1C(=O)OCC(=O)c1cccs1	FLuc counter 19µM
Nc1nc(SCC(=O)Nc2ccc(OCc3ccccc3)cc2)n[nH]1	FLuc counter inconclusive, Rab9 promoter act inconclusive, NPC1 prom act inconclusive (no result: SMN2 splice up)
O=C(CCCc1ccccc1)Nc1ccc2c(c1)OCCO2	SMN2 splice up 6.3µM, FLuc counter 2.1µM, Rab9 promoter act 0.45µM, ELG1 genotoxic 2.1µM, NPC1 prom act 0.5µM
Cc1nnc(SCC(=O)NC(=O)Nc2ccc3c(c2)OCCO3)s1	FLuc counter inconclusive
COc1cccc(-c2nc(Cn3c(=O)cc(C)c4c(C)nn(-c5ccccc5)c43)c(C)o2)c1OC	none (no result: SMN2 splice up, Rab9 promoter act, ELG1 genotoxic, NPC1 prom act)
O=C(c1cc(-c2ccc3c(c2)OCO3)on1)N1CCN(c2ccccc2)CC1	FLuc counter 3.8µM, Rab9 promoter act inconclusive, ELG1 genotoxic inconclusive, NPC1 prom act 2.8µM
COc1cn(-c2ccccc2)nc1C(=O)Nc1ccc(C)cc1Cl	FLuc counter 6.7µM (no result: SMN2 splice up)
COc1ccc(NC(=O)CN2C(=O)NC3(CCCC3)C2=O)cc1	NPC1 prom act inconclusive (no result: SMN2 splice up)
CCn1nnc2cc(C(=O)Nc3ccc(Br)cc3F)ccc21	none (no result: SMN2 splice up, Rab9 promoter act, ELG1 genotoxic, NPC1 prom act)
CCOC(=O)C1=C(Cc2ccc(F)cc2)C(=O)c2ccccc2C1=O	FLuc counter inconclusive
Cc1ccc(/C=c2/sc3nnc(-c4ccccc4Cl)n3c2=O)o1	FLuc counter 15.1µM
COc1ccc(-c2cc3c(=O)n(CC(=O)N4CCN(C)CC4)ncn3n2)cc1	FLuc counter 2.4µM, Rab9 promoter act 5µM, ELG1 genotoxic inconclusive, NPC1 prom act inconclusive (no result: SMN2 splice up)
COc1ccc(OC)c(NC(=O)Cn2ccc3ccccc3c2=O)c1	none (no result: Rab9 promoter act, ELG1 genotoxic, NPC1 prom act)
Cc1ccc(C2C(C(=O)c3sc(C)nc3C)=C(O)C(=O)N2CCCN(C)C)o1 (centres undefined)	none
CN(C)c1ccc(C(=O)OCC(=O)NCCNC(=O)COC(=O)c2ccc(N(C)C)cc2)cc1	FLuc counter 4.8µM, Rab9 promoter act 1.4µM, ELG1 genotoxic inconclusive, NPC1 prom act 4µM (no result: SMN2 splice up)
COc1cccc(C(=O)CSc2nccn2C)c1	FLuc counter 17µM, Rab9 promoter act 2.5µM, ELG1 genotoxic inconclusive, NPC1 prom act 1.6µM (no result: SMN2 splice up)
C#CCn1c(S(=O)(=O)Cc2ccccc2Cl)nc(-c2ccccc2)c1-c1ccccc1	SMN2 splice up 5.62µM
CC(=O)c1ccc(OCc2cc(C(=O)N3CCC(Oc4ccccc4C)CC3)no2)cc1	FLuc counter 19µM, Rab9 promoter act inconclusive, NPC1 prom act inconclusive (no result: SMN2 splice up)
COc1ccc(C)cc1NC(=O)c1cc2c(s1)CCC2	SMN2 splice up inconclusive, FLuc counter 15µM, Rab9 promoter act inconclusive
CCN(CC)CCn1c(-c2ccccc2)nc2c(N3CCOCC3)nc(C)nc21	none (no result: FLuc counter, Rab9 promoter act, ELG1 genotoxic, NPC1 prom act)
O=C(NCC1CCCO1)c1cc(-c2ccc(F)cc2)no1 (centres undefined)	FLuc counter inconclusive, Rab9 promoter act 3.2µM, ELG1 genotoxic inconclusive (no result: SMN2 splice up)
O=S(=O)(O)c1ccc2c(N=Nc3c(O)ccc4ccccc34)cccc2c1	none (no result: FLuc counter, Rab9 promoter act, ELG1 genotoxic, NPC1 prom act)
CCOc1ccc(CN2C(=O)c3ccccc3Sc3ccc(C(=O)OC)cc32)cc1	none (no result: SMN2 splice up, Rab9 promoter act, ELG1 genotoxic, NPC1 prom act)
CNC(C)C#Cc1ccc2c(=O)c3c(OC)cccc3oc2c1 (centres undefined)	FLuc counter 24µM, Rab9 promoter act inconclusive, ELG1 genotoxic inconclusive, NPC1 prom act inconclusive (no result: SMN2 splice up)
COc1cccc(C(=O)Nc2cc(-c3ccccc3)no2)c1	SMN2 splice up 16µM, FLuc counter 1.2µM (no result: Rab9 promoter act, ELG1 genotoxic, NPC1 prom act)
COC(=O)CC1c2ccccc2C(Cc2ccc(OC)cc2)C(C)N1C(=O)OC (centres undefined)	none (no result: FLuc counter, Rab9 promoter act, ELG1 genotoxic, NPC1 prom act)
COc1cc(C(=O)Nc2cc(C)ccn2)ccc1OCC(=O)N1CCOCC1	FLuc counter inconclusive, ELG1 genotoxic inconclusive (no result: SMN2 splice up)
C[C@H](CO)N1C[C@H](C)[C@@H](CN(C)S(=O)(=O)c2cn(C)cn2)Oc2c(NS(=O)(=O)c3cccs3)cccc2C1=O	none (no result: SMN2 splice up, FLuc counter, Rab9 promoter act, NPC1 prom act)
CCOC(=O)c1cc(S(=O)(=O)Nc2cc(OC)ccc2OC)[nH]n1	none (no result: SMN2 splice up, Rab9 promoter act, ELG1 genotoxic, NPC1 prom act)
CCOC(=O)c1c(-c2ccccc2)cn2c(C)cc(C)nc12	SMN2 splice up 11µM, FLuc counter 3.4µM, Rab9 promoter act 2.8µM, ELG1 genotoxic 16µM, NPC1 prom act 3.2µM
Cc1ccc(CNC(=O)CCCn2c(=O)c3ccccc3n(Cc3ccc(Cl)cc3)c2=O)cc1	none (no result: Rab9 promoter act, ELG1 genotoxic, NPC1 prom act)
Cc1ccc(-c2ccc(/C=N\NC(=O)c3cc4c(ccc5ccccc54)o3)o2)cc1[N+](=O)[O-]	none
CCNC(=O)c1ccccc1-c1nc(-c2ccccc2Cl)no1	FLuc counter 19µM
O=C(N/N=C/C=C/c1ccccc1)c1ccccn1	FLuc counter 16.9µM, Rab9 promoter act 3.55µM, ELG1 genotoxic inconclusive, NPC1 prom act inconclusive (no result: SMN2 splice up)
Cc1ccc(/C=N/NC(=O)c2c[nH]c3ccccc23)o1	FLuc counter 23.9µM
CCOc1cc(/C=N/Nc2nc(Nc3ccccc3)nc(N3CCCCC3)n2)ccc1OCC(=O)O	FLuc counter 1.1µM
COc1ccc(-c2cc(C(=O)NCC3CCCO3)c3cc(C(C)C)ccc3n2)cc1 (centres undefined)	FLuc counter inconclusive (no result: SMN2 splice up)
O=C(Nc1cccc(-c2nn[nH]n2)c1)c1ccc(Cl)s1	FLuc counter 15.1µM (no result: SMN2 splice up)
Clc1ccc(-c2noc(COc3ccccc3)n2)cc1	FLuc counter 13µM
Cn1c(C(=O)N2CCCC(C(=O)O)C2)cc2sccc21 (centres undefined)	none
C=C(C)CN(CC)c1nc(N)c2c(N)nc3c(c2c1C#N)CC(=O)N3C12CC3CC(CC(C3)C1)C2	none
Cc1ccc(C(=O)Nc2ncccc2O)cc1S(=O)(=O)N1CCCCC1	none (no result: SMN2 splice up)
Cc1ccccc1NC(=O)CSc1nc2nccnc2c(=O)n1CCc1c[nH]c2ccccc12	none (no result: SMN2 splice up, Rab9 promoter act, ELG1 genotoxic, NPC1 prom act)
COc1cc(OC)cc(-c2nc(-c3ccccc3)no2)c1	SMN2 splice up 22µM, Rab9 promoter act inconclusive, ELG1 genotoxic inconclusive, NPC1 prom act inconclusive
O=C(Nc1nc(-c2ccccn2)cs1)C1CC1	SMN2 splice up inconclusive, FLuc counter inconclusive, Rab9 promoter act inconclusive, NPC1 prom act inconclusive
C=CCNC(=O)COc1ccc(Br)cc1Cl	SMN2 splice up inconclusive, FLuc counter 17µM, Rab9 promoter act inconclusive, NPC1 prom act inconclusive
O=C(O)c1cc(-c2ccccc2)n[nH]1	none
CC(C)(C)C(=O)c1sc(Nc2ccccc2)nc1N	SMN2 splice up 11µM, FLuc counter 5.4µM, Rab9 promoter act 2µM, ELG1 genotoxic 1.3µM, NPC1 prom act 2µM
Cc1sc(NC(=O)c2cccnc2)nc1-c1ccccc1	none
Cc1ccc(C(=O)CSc2nnc3ccccn23)c(C)c1	SMN2 splice up 10µM, FLuc counter 2.7µM, Rab9 promoter act 0.79µM, ELG1 genotoxic 4.6µM, NPC1 prom act 2µM
COc1ncccc1-c1nnn(-c2ccc(Cl)c(Cl)c2)n1	FLuc counter 4.8µM, Rab9 promoter act 3.2µM, ELG1 genotoxic inconclusive, NPC1 prom act 2.8µM (no result: SMN2 splice up)
O=C(Nc1cccc(-c2nc3ccccc3[nH]2)c1)c1ccccc1F	FLuc counter 11µM (no result: Rab9 promoter act, ELG1 genotoxic, NPC1 prom act)

From PubChem
